Hit rate of the full screen: of about 340,000 compounds, about 1,000 (0.29%) were called active. Cut-off read from the data, not from the text of the source: inconclusive = inhibition above about 29% without an active follow-up result; inactive = below that. These entries were drawn from the full list. Results with a measured potency or affinity are listed apart.
Biological target: Genome polyprotein (Dengue virus type 2 (strain 16681-PDK53)) (UniProt P29991)
Assay: Dengue-2 NS5 methyltransferase inhibitors, primary screen, biochemical, confirmation dose response (AID 588689)
Details: Dengue-2 NS5 methyltransferase capping enzyme assay, at 25 µM, stronger effect = higher value
[1] = measured here: pilot screen replicate inhibition

Genome polyprotein (Dengue virus type 2 (strain 16681-PDK53)), sequence (P29991 whole entry, looked up): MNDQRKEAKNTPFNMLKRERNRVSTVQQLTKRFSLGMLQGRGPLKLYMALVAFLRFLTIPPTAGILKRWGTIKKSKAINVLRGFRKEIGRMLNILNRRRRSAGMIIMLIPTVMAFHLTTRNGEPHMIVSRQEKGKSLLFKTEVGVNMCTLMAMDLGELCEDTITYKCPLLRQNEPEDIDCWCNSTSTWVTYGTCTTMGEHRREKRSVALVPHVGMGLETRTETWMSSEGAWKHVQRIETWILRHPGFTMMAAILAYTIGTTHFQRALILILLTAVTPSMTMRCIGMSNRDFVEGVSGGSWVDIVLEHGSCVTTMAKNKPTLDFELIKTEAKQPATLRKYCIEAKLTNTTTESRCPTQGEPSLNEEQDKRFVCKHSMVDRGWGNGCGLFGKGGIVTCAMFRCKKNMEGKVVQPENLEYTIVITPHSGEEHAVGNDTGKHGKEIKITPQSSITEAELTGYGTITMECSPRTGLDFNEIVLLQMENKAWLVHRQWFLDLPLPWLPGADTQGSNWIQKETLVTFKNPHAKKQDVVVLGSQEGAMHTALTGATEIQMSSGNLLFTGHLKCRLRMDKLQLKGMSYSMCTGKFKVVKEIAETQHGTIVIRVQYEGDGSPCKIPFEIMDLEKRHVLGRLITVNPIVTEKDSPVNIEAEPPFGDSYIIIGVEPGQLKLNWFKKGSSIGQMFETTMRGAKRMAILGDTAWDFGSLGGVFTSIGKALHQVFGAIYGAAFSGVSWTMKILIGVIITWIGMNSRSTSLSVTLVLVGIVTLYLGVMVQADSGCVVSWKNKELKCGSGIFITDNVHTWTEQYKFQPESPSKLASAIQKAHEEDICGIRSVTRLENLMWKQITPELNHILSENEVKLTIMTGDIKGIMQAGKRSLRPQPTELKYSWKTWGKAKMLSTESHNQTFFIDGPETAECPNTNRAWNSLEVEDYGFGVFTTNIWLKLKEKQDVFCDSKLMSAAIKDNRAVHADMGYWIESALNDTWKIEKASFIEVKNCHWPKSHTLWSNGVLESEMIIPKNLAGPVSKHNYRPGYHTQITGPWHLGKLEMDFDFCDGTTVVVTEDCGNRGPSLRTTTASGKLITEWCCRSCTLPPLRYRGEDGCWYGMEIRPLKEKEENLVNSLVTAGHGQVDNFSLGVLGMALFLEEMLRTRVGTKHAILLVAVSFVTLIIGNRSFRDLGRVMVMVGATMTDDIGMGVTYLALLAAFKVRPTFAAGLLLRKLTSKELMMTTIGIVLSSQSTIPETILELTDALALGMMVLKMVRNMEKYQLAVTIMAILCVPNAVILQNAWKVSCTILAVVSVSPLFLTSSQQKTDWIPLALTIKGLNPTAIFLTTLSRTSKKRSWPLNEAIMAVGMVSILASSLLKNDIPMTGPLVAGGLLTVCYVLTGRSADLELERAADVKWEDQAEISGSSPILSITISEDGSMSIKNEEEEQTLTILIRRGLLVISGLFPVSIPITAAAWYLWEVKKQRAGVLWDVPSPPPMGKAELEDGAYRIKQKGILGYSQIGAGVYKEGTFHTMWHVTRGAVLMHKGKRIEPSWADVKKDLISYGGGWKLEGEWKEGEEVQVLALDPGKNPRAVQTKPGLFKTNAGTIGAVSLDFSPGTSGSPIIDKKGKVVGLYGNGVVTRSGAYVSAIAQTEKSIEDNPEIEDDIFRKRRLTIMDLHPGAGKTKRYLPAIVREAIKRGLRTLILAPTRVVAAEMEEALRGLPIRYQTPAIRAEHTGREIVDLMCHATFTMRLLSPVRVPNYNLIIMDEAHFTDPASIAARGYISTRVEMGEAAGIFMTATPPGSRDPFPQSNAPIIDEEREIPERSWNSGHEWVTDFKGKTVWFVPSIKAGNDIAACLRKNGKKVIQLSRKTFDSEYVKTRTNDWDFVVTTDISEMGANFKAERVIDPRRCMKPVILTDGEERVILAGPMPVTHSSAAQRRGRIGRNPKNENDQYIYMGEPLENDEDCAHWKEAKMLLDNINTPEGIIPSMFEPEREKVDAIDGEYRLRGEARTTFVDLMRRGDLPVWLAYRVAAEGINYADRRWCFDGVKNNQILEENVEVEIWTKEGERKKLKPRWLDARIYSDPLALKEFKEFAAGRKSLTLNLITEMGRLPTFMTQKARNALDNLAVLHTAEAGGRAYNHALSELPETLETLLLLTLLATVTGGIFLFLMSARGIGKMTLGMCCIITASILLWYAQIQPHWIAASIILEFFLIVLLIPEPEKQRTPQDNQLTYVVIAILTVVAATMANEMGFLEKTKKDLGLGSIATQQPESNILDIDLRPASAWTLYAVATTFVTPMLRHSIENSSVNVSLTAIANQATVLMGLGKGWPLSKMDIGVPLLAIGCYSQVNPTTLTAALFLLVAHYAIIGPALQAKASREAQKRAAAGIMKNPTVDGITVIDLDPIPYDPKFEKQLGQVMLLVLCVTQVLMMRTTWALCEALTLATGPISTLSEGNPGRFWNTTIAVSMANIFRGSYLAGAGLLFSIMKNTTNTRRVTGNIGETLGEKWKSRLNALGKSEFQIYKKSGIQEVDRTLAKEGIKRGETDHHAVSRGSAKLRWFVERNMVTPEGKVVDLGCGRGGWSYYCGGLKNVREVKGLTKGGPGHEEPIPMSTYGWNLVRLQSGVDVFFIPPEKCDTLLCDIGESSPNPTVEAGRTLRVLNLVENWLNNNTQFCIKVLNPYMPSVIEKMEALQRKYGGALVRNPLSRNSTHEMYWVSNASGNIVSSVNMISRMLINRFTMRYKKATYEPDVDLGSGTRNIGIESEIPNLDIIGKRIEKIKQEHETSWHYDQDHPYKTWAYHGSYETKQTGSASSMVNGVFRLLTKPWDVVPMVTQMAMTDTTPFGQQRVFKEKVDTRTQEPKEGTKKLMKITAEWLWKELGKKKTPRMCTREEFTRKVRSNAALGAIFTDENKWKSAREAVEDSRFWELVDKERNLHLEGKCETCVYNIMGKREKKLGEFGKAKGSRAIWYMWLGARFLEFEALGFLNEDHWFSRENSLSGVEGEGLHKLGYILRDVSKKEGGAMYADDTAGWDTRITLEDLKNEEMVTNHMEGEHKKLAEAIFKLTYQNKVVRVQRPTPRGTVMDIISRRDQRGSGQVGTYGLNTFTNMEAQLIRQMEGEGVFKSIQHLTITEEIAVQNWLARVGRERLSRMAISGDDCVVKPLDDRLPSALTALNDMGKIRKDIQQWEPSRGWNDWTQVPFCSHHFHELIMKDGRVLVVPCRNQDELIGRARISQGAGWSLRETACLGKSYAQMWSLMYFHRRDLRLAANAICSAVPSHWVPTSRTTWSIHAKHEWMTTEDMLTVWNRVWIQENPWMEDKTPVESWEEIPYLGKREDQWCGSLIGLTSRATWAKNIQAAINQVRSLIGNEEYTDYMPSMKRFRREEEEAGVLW

Row | SMILES | inhibition | inhibition [1]
1 | CC(C)(CNC(=O)c1cc(Cl)c(O)c(Cl)c1)N1CCCCC1 | 3.57% (inactive) | –
2 | CCC1=NN2C(=N)/C(=C/c3ccc(OS(=O)(=O)c4ccccc4)c(OC)c3)C(=O)N=C2S1 | 4.04% (inactive) | –
3 | N=C1/C(=C\c2ccc(OC(=O)c3ccccc3Cl)cc2)C(=O)N=C2SC(N3CCOCC3)=NN12 | 34.8% (inactive) | –
4 | N=C1/C(=C\c2ccc(OC(=O)c3ccc(F)cc3)cc2)C(=O)N=C2SC(N3CCCC3)=NN12 | -2.77% (inactive) | –
5 | Cc1ccc(C(=O)Oc2ccc(/C=C3\C(=N)N4N=C(N5CCOCC5)SC4=NC3=O)cc2)cc1 | 9.04% (inactive) | –
6 | N=C1/C(=C\c2ccc(OC(=O)c3ccccc3)cc2)C(=O)N=C2SC(N3CCOCC3)=NN12 | 3.46% (inactive) | –
7 | CCC1=NN2C(=N)/C(=C\c3ccc(OCCOc4ccc(NC(C)=O)cc4)c(OC)c3)C(=O)N=C2S1 | 4.57% (inactive) | –
8 | COCCN(CCOC)S(=O)(=O)c1ccc(C(=O)NCCCN2CCOCC2)cc1 | -2.15% (inactive) | –
9 | O=C(c1ccco1)N1CCN(C(=S)Nc2ccccc2Cl)CC1 | 1.93% (inactive) | –
10 | Cc1cc2n(n1)C(c1ccsc1)Nc1ccccc1-2 (stereo not given) | -9.35% (inactive) | –
11 | C/C(=C\COc1cc(=O)[nH]c2ccccc12)CCC(O)C(C)(C)O (stereo not given) | -11.2% (inactive) | –
12 | Cc1nc2ccccc2n1CC(=O)NC(C)C1CC2CCC1C2 (stereo not given) | -6.66% (inactive) | –
13 | C=CCn1c(SCc2ccc(F)cc2)nc2c1c(=O)[nH]c(=O)n2C | -3.48% (inactive) | –
14 | Cc1nn(CC(=O)Nc2cccnc2)c(C)c1[N+](=O)[O-] | -9.49% (inactive) | –
15 | C/C(=N/NC(=O)Cc1ccccc1)c1ccc(C)s1 | 5.19% (inactive) | –
16 | O=C1ON=C(c2ccccc2)/C1=C/c1ccccc1 | 27% (inactive) | 8.25%
17 | O=C1ON=C(c2ccccc2)/C1=C/c1ccc(O)cc1 | 42% (inactive) | 20.8%
18 | O=C1ON=C(c2ccccc2)/C1=C/c1ccc(O)c(O)c1 | 28.7% (inactive) | –
19 | Cc1ccc(C2=NOC(=O)/C2=C\c2ccccc2)cc1 | 27.9% (inactive) | –
20 | O=c1[nH]c2cc(Cl)cc(Cl)c2[nH]c1=O | -3.92% (inactive) | –

Row | SMILES | inhibition | inhibition [1]
21 | CSc1nc(N(C)C)nc(N(C#N)CCOC(C)=O)n1 | 0.74% (inactive) | –
22 | COc1ccc(NS(=O)(=O)c2cc(NC(=O)[C@@H](NC(=O)c3ccccc3)C(C)C)ccc2C)cc1 | -3.89% (inactive) | –
23 | Cc1[nH]c2ccccc2c1SCC(=O)O | -8.76% (inactive) | –
24 | C=CCOc1ccc(C(c2c(C)n(C)n(-c3ccccc3)c2=O)c2c(C)n(C)n(-c3ccccc3)c2=O)cc1 | -3.27% (inactive) | –
25 | COc1ccc(CN=Cc2c(C(=O)O)[nH]c3ccccc23)cc1 | -3.12% (inactive) | –
26 | CC(=O)Nc1c(C(=O)O)[nH]c2ccccc12 | -4.8% (inactive) | –
27 | O=C(O)c1[nH]c2ccccc2c1-c1ccccc1 | -4.76% (inactive) | –
28 | COc1cc(CC(=O)O)ccc1OCc1ccccc1 | -5.48% (inactive) | –
29 | O=C(O)CCc1c(C(=O)O)[nH]c2ccccc12 | -0.56% (inactive) | –
30 | COc1cc(C(NC(C)=O)NC(C)=O)ccc1OCc1ccccc1 | -12.5% (inactive) | –
31 | COc1ccc2sc(N(CCCN(C)C)C(=O)c3ccc(C(=O)c4ccccc4)cc3)nc2c1 | 0% (inactive) | –
32 | CN(Cc1ccccc1F)C(=O)C1CCCN(C(=O)c2ccc(Cl)cc2)C1 (stereo not given) | 3.62% (inactive) | –
33 | COc1ccc(NS(=O)(=O)c2ccc3c(c2)N(C(C)=O)CCS3)cc1 | -7.87% (inactive) | –
34 | CCOc1nc(C)ccc1-c1noc(C)n1 | 0% (inactive) | –
35 | COCc1c(Br)c(C)nc(OCC(=O)O)c1C#N | 0.8% (inactive) | –
36 | CCCCN(C(=O)CCC(=O)Nc1cc(C)on1)C(C(=O)NC1CCCC1)c1ccc(F)cc1 (stereo not given) | -14.2% (inactive) | –
37 | N#Cc1cc2c(nc1SCc1cccc(Cl)c1)CCCCC2 | 4.4% (inactive) | –
38 | Cc1ccc(C(=O)OCC(=O)N2CCC(C)CC2)cc1S(=O)(=O)N1CCCCC1 | -4.55% (inactive) | –
39 | CCCCSC1=N/C(=C/c2ccsc2)C(=O)N1c1ccccc1 | -1.97% (inactive) | –
40 | Fc1cccc(COc2ccccc2C(=S)N2CCCC2)c1 | -5.22% (inactive) | –

Row | SMILES | inhibition | inhibition [1]
41 | CCS(=O)(=O)Nc1c(C(=O)O)[nH]c2ccccc12 | -0.33% (inactive) | –
42 | Cc1[nH]c2ccccc2c1C(C[N+](=O)[O-])c1cccc(O)c1 (stereo not given) | -3.77% (inactive) | –
43 | C#CCOCCOCCOCCNc1nc(N2CCN(C(=O)[C@H](CO)n3cc([C@@H](N)C(C)C)nn3)CC2)nc(N2CCN(C(=O)[C@H](CCCCN)n3cc([C@@H](N)[C@H](C)CC)nn3)CC2)n1 | 0% (inactive) | –
44 | Cc1ccsc1/C=N/NC(=O)c1ccncc1 | -0.74% (inactive) | –
45 | Cc1ccc(/C=N/NC(=O)c2ccncc2)cc1 | -7.15% (inactive) | –
46 | Cn1c(=O)c(/C(N)=N/OC(=O)c2ccccc2)cn(-c2ccccc2)c1=O | 0% (inactive) | –
47 | CCc1nc2nc(C)c(NS(=O)(=O)c3ccc(C4CCCCC4)cc3)c(=O)n2[nH]1 | 7.51% (inactive) | –
48 | Cc1nc2nc(C)c(NS(=O)(=O)c3ccc(C4CCCCC4)cc3)c(=O)n2[nH]1 | -5.01% (inactive) | –
49 | Cc1cc(Br)ccc1NC(=O)c1ccc(-n2cncn2)c([N+](=O)[O-])c1 | 5.79% (inactive) | –
50 | O=C(CCCCCNc1nc(=S)[nH]c2ccccc12)NCCC1=CCCCC1 | -4.45% (inactive) | –
51 | CCCCn1c(N)c(N(CC(C)C)C(=O)C2CCCO2)c(=O)[nH]c1=O (stereo not given) | -0.74% (inactive) | –
52 | COc1cc2c(cc1OC)C1c3ccc(OC)c(OC)c3OCC1(O)C2 (stereo not given) | 3.23% (inactive) | –
53 | CCOc1ccc(NC(=O)CN(C)C(=O)c2ccncc2)cc1OCC | 4.54% (inactive) | –
54 | O=C(CCOc1ccccc1)N1CCCC(Nc2ccccc2)C1 (stereo not given) | -3.45% (inactive) | –
55 | COc1cccc(CNC(=O)[C@H](C)NC(=O)C2CCN(S(=O)(=O)c3ccccc3)CC2)c1 | -6.35% (inactive) | –
56 | CC12CCC(=O)N1C(C(=O)Nc1nccs1)CS2 (stereo not given) | -5.93% (inactive) | –
57 | Cc1nc(SCC(=O)O)c2oc3ccccc3c2n1 | -1.65% (inactive) | –
58 | O=C(O)CSc1nc(-c2ccccc2)nc2c1oc1ccccc12 | 5.73% (inactive) | –

Reference: PubChem BioAssay AID588689 (Southern Research Specialized Biocontainment Screening …, 2011)
